Records with an inconclusive call do not appear. Active and inactive are the calls of the source. Calls follow the shape of the dose curve; as a rule, active = well fitted inhibition curve with a large enough effect; inconclusive = small, poorly fitted or top-dose-only effect; inactive = no such curve, though single readings can be large or run the other way.
Target: Cruzipain (Trypanosoma cruzi) (UniProt P25779)
Test: Confirmation qHTS Assay for Inhibitors of Cruzain; also: nearly all actives have a fitted effect of over 40% in size;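 as to activity change, negative = inhibition: plate controls were uninhibited enzyme control for no effect and buffer wells lacking enzyme for full effect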
Conditions: purified cruzain, Z-FR-AMC fluorescence, 0.01% Triton
Description: Cruzain is a cysteine protease from the tropical parasite Trypanosoma cruzi. This assay protocol is a follow-up and confirmation of related AID 1478 (qHTS Assay for Promiscuous and Specific Inhibitors of Cruzain -- with detergent). Cruzain was assayed by the use of fluorogenic coumarin-based substrate Z-FR-AMC: proteolytic cleavage releases AMC, whose fluorescence is measured at 360 nm excitation and 450 nm emission. Purified cruzain was supplied by the labs of Prof. James McKerrow and Brian Shoichet, UC San Francisco. This assay had 0.01% Triton X-100 concentration. See following references for additional details: Jadhav A, et al. J Med Chem. 2010 Jan 14;53(1):37-51. Mott BT, et al. J Med Chem. 2010 Jan 14;53(1):52-60. Assay Provider: Shoichet, Brian; University of California, San Fancisco Screening Center PI: Austin, C.P. Screening Center: NIH Chemical Genomics Center [NCGC]
Buffer: 100 mM Sodium Acetate, pH 5.5, 5 mM DTT, Triton X-100 concentration: 0.01%. Reagents/Controls: Buffer in columns 3 and 4 as negative control (no enzyme). Substrate solution: 2 uM final concentration of Z-FR-AMC (catalog number I-1160, Bachem) dispensed throughout the plate. Enzyme: 1.5 nM Cruzain final concentration in columns 1, 2, 5-48. Column 1 is neutral (100% activity). Column 2 contained titration of covalent inhibitor K11777, starting concentration 1 mM, then 1:2 dilution in duplicate). Assay Steps: Three uL of enzyme or buffer were dispensed to 1536-well Greiner black solid bottom plates. Compounds and controls (23 nL) were transferred via Kalypsys PinTool. The plates were incubated for 15 min at room temperature, and then 1 uL of substrate solution was added to start the reaction. The plates were immediately transferred to and read 4 times every 30 seconds for 2 min on ViewLux High-throughput CCD imager (Perkin-Elmer) using 360 nm excitation and 450 nm emission fluorescence protocol. The fluorescence intensity difference between the third and the first time points (time lapse of 60 seconds) was used to compute reaction progress.
Potency is read from the fitted curve at half-maximal effect.

Cruzipain (Trypanosoma cruzi), sequence (P25779 123-467 limits assumed): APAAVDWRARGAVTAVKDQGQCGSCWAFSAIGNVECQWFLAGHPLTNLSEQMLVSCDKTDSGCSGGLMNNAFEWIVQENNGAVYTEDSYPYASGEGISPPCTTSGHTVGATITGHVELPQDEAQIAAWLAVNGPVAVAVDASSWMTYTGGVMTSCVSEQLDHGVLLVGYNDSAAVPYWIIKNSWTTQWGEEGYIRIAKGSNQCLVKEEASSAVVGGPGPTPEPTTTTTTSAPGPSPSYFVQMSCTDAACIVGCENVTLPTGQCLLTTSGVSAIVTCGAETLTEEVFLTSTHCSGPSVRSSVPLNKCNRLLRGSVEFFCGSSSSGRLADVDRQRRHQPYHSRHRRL

| Compound | Potency | activity change, negative = inhibition |
| --- | --- | --- |
| Cc1ccc(S(=O)(=O)N[C@@H](CCCCN)C(=O)CCl)cc1 | 0.282 µM (active) | – |
| Cc1nc2c(=O)n(C)c(=O)nc-2n(C)n1 | 2 µM (active) | – |
| CCn1nc(-c2ccccc2)nc2c(=O)n(C)c(=O)nc1-2 | 3.98 µM (active) | – |
| Cn1ncnc2c(=O)n(C)c(=O)nc1-2 | 2.24 µM (active) | – |
| NC(=O)CSc1nnc([C@@H](N)Cc2c[nH]c3ccccc23)o1 | 15.8 µM (active) | – |
| CC(C)OC(=O)c1c(N)n(Cc2ccco2)c2nc3ccccc3nc12 | – | -8.08% (inactive) |
| Cn1nc(-c2ccccc2)nc2c(=O)n(C)c(=O)nc1-2 | 1.41 µM (active) | – |
| O=C(Nc1nc(-c2ccccc2)c(-c2ccccc2)s1)c1ccc(S(=O)(=O)N(CCCl)CCCl)cc1 | – | -8.01% (inactive) |
| Cc1ccc(-c2nc3c(=O)n(C)c(=O)nc-3n(C)n2)cc1 | 1.41 µM (active) | – |
| N#CC(C#N)=NNc1cccc(Cl)c1 | 15.8 µM (active) | – |
| CCc1ccccc1NC(=O)CSc1nnc([C@@H](N)Cc2c[nH]c3ccccc23)o1 | – | -73.4% (inactive) |

— PubChem BioAssay AID2158 (National Center for Advancing Translational Sciences (NCATS), 2009)
